Reference: PubChem BioAssay (Tox21)
A number with no mark means an inactive call. Inconclusive results are not listed. A call without a number means that no potency is given here. The source made the active and inactive calls. Unless noted, calls come from the whole dose curve; as a rule, active = well fitted curve in the direction sought with a large enough effect in the repeat runs; inconclusive = weak or mixed curves; inactive = no such curve, though single readings can be large; an effect the other way counts as inactive or inconclusive.

Tests used:
[1] = qHTS assay for small molecule agonists of the p53 signaling pathway (AID 651631; calls by dose curve; note: nearly all actives have a fitted effect of over 15% in size)
Method in brief: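 Read-out is beta-lactamase FRET fluorescence measured 2 h after substrate addition at room temperature, in HCT-116 cells with a p53 response element-driven reporter exposed to compounds for 16 h at 37 °C.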

[2] = qHTS assay for small molecules that induce genotoxicity in human embryonic kidney cells expressing luciferase-tagged ATAD5 (AID 651632); note: nearly all actives have a fitted effect of over 15% in size
Method in brief: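 Test compounds were delivered by pin tool onto HEK293T reporter cells (2,000/well) expressing ATAD5 fused to luciferase. After 16 hr at 37C, 5% CO2, Amplite was added for 30 min at room temperature and luminescence was measured.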

[3] = qHTS assay for small molecule agonists of the p53 signaling pathway - cell viability (AID 651633; calls by dose curve;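 note: p53RE-bla HCT reporter cells with a stable beta-lactamase p53 reporter; series mostly up to about 83 µM; nearly all actives have a fitted effect of over 30% in size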)
Method in brief: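 Viability counter-read: CellTiter-Glo luminescence (30 min, room temperature) in the same p53RE-bla plates. These plates had been exposed to compounds for 16 h at 37 C.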

[4] = qHTS assay for small molecules that induce genotoxicity in human embryonic kidney cells expressing luciferase-tagged ATAD5 - cell viability (AID 651634; calls by dose curve; note: nearly all actives have a fitted effect of over 25% in size)
Method in brief: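 Quantitative high-throughput format. HEK293T cells expressing ATAD5 fused to luciferase were plated at 2,000 cells/well and treated 15.5 hr with compound versus DMSO. Viability was determined by fluorescent live-cell protease substrate, 30 min at 37C.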

[5] = qHTS assay for small molecule disruptors of the mitochondrial membrane potential - cell viability (AID 720634; calls by dose curve;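 note: human HepG2 liver cancer cells; series mostly up to about 83 µM; nearly all actives have a fitted effect of over 20% in size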)
Method in brief: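 Same-well counter-screen: following the MMP dye addition, CellTiter-Glo was added to 1 hr compound-treated HepG2 cells and luminescence read after 30 min at room temperature.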

[6] = qHTS assay to test for compound auto fluorescence at 590 nm (red) in HepG2 cells (AID 720674)
Method in brief: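 Red autofluorescence (Ex/Em 540/590 nm, Rose Bengal sodium equivalents) was measured in HepG2 cells, 2,000 per well in MEM plus 10% FBS, plated overnight at 37 C. Readings were taken 1 hr after adding 23 nL compound or DMSO, at 37 C and 5% CO2.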

[7] = qHTS assay to test for compound auto fluorescence at 535 nm (green) in HepG2 cells (AID 720675)
[8] = qHTS assay to test for compound auto fluorescence at 460 nm (blue) in HEK293 cells (AID 720678)
Method in brief: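 Cells were seeded and left to adhere for 4-5 hr at 37C. Compounds were then pin-transferred. After an overnight incubation at 37C under 5% CO2, intrinsic fluorescence at 405/460 nm was measured and referenced to triamterene.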

[9] = qHTS assay to test for compound auto fluorescence at 590 nm (red) in HEK293 cells (AID 720679)
Method in brief: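 Each well held 2,000 HEK293 cells in medium containing 10% dialyzed FBS. Following 4-5 hr attachment at 37C, 23 nL test compound or DMSO was added; plates sat overnight, and red fluorescence (540/590nm) was recorded.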

[10] = qHTS assay to test for compound auto fluorescence at 535 nm (green) in HEK293 cells (AID 720680)
[11] = qHTS assay to test for compound auto fluorescence at 460 nm (blue) in HEK293 cell free culture (AID 720681)
Method in brief: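 Blue fluorescence (Ex 405/Em 460 nm, triamterene-equivalent) was read immediately after pin transfer of compound or DMSO into medium (DMEM, 10% FBS) without cells.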

[12] = qHTS assay to test for compound auto fluorescence at 535 nm (green) in HEK293 cell free culture (AID 720682)
Method in brief: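 Fluorescein serves as the green reference fluorophore; each compound's intrinsic emission at 535 nm (excitation 485 nm) is reported as an equivalent amount of that dye, measured in serum-containing DMEM without cells.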

[13] = qHTS assay to test for compound auto fluorescence at 590 nm (red) in HEK293 cell free culture (AID 720683)
Method in brief: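 Red-channel autofluorescence of compounds in culture medium (DMEM, 10% FBS), no cells, measured at 540/590 nm. Rose Bengal sodium is the reference fluorophore for equivalence.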

[14] = qHTS assay to test for compound auto fluorescence at 590 nm (red) in HepG2 cell free culture (AID 720684)
Method in brief: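 Cell-free; medium MEM + 10% FBS; compound or DMSO added by pintool; read Ex 540/Em 590 nm; Rose Bengal sodium as red reference fluorophore.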

[15] = qHTS assay to test for compound auto fluorescence at 460 nm (blue) in HepG2 cell free culture (AID 720685)
Method in brief: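 Cell-free plates of MEM plus 10% FBS received 23 nL compound or DMSO vehicle; blue-channel (405/460 nm) intensity scored against triamterene as reference fluorophore.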

[16] = qHTS assay to test for compound auto fluorescence at 535 nm (green) in HepG2 cell free culture (AID 720686)
[17] = qHTS assay to test for compound auto fluorescence at 460 nm (blue) in HepG2 cells (AID 720687)
Method in brief: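 Blue-channel autofluorescence (Ex/Em 405/460 nm, triamterene-equivalent) was measured after 1 hr compound exposure at 37 C, 5% CO2. Cells were HepG2, plated overnight at 37 C in MEM plus 10% FBS.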

[18] = qHTS assay to identify small molecule antagonists of the glucocorticoid receptor (GR) signaling pathway - cell viability counter screen (AID 720693); note: nearly all actives have a fitted effect of over 55% in size
[19] = qHTS assay for identifying genotoxic compounds that show differential cytotoxicity against isogenic chicken DT40 cell lines with known DNA damage response pathways - wild type cell line (AID 743012); note: nearly all actives have a fitted effect of over 60% in size; note: potency is the fitted concentration of half-maximal effect
Method in brief: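 300 wt DT40 cells/well; cpd (DMSO) pintool-transferred after ~0.5 h at 37 C/5% CO2; 40 h incubation; CellTiter-Glo added, 30 min RT; luminescence read.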

[20] = qHTS assay for identifying genotoxic compounds that show differential cytotoxicity against isogenic chicken DT40 cell lines with known DNA damage response pathways - Rev3 mutant cell line (AID 743014); note: nearly all actives have a fitted effect of over 55% in size; note: potency is the fitted concentration of half-maximal effect
[21] = qHTS assay for identifying genotoxic compounds that show differential cytotoxicity against isogenic chicken DT40 cell lines with known DNA damage response pathways - Rad54/Ku70 mutant cell line (AID 743015); note: nearly all actives have a fitted effect of over 60% in size; note: potency is the fitted concentration of half-maximal effect
[22] = qHTS assay to identify small molecule antagonists of the androgen receptor (AR) signaling pathway - cell viability counter screen (AID 743033; note: nearly all actives have a fitted effect of over 45% in size)
[23] = qHTS assay to identify small molecule antagonists of the androgen receptor (AR) signaling pathway using the MDA cell line - cell viability counter screen (AID 743041; note: nearly all actives have a fitted effect of over 45% in size)
Method in brief: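 Viability read by CellTiter-Fluor fluorescence in the same wells as the antagonist screen, added after 15.5 h of a 16 h, 37C exposure. Human breast carcinoma MDA-kb2 AR-luc cells, compounds co-dosed with agonist R1881.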

[24] = qHTS assay to identify small molecule antagonists of the thyroid receptor (TR) signaling pathway - cell viability counter screen (AID 743064); note: potency is the fitted concentration of half-maximal effect; nearly all actives have a fitted effect of over 50% in size
Method in brief: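 Fluorescence from CellTiter-Fluor, added after 23.5 h exposure at 37 °C, reported viability of GH3.TRE-Luc cells co-treated with compound and 1 nM T3. Measured in the same wells as the luciferase TR readout.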

[25] = qHTS assay to identify small molecule antagonists of the thyroid receptor (TR) signaling pathway (AID 743065); note: potency is the fitted concentration of half-maximal effect; nearly all actives have a fitted effect of over 55% in size
Method in brief: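 Antagonism measured as loss of luciferase signal in GH3 cells stably carrying a TRE-luciferase reporter, co-treated with compound and T3 (1 nM final) for 23.5 h at 37 C. Viability was read in the same well by CellTiter-Fluor.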

[26] = test system: thyroid hormone receptor (rat, GH3 cells); assay: qHTS assay to identify small molecule agonists of the thyroid receptor (TR) signaling pathway (AID 743066; calls by dose curve)
[27] = qHTS assay to identify small molecule antagonists of the estrogen receptor alpha (ER-alpha) signaling pathway using the BG1 cell line - cell viability counter screen (AID 743081);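 note: compound given together with 17beta-estradiol as the ER stimulus; series mostly up to about 70 µM; nearly all actives have a fitted effect of over 45% in size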
[28] = qHTS assay for small molecule disruptors of the mitochondrial membrane potential (AID 720635)
Method in brief: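 Mitochondrial membrane potential tracked with Mito-MPS dye, red aggregates (ex 540/em 590 nm) against green monomers (ex 490/em 535 nm). Compound treatment 1 hr at 37C, dye 30 min in HepG2.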

[29] = biological target: Glucocorticoid receptor (Homo sapiens) (UniProt P04150); assay: qHTS assay to identify small molecule agonists of the glucocorticoid receptor (GR) signaling pathway (AID 720691; active = well fitted activation curve with a large enough effect in the signal ratio in the repeat runs, not every such curve was filed as active; the % refers to the signal ratio)
Method in brief: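 A HeLa cervical cancer line expressing GR and a glucocorticoid response element-driven beta-lactamase gene is treated with compounds for 18 h; LiveBLAzer B/G FRET substrate is then applied and fluorescence read.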

[30] = biological target: Glucocorticoid receptor (Homo sapiens) (UniProt P04150); assay: qHTS assay to identify small molecule antagonists of the glucocorticoid receptor (GR) signaling pathway (AID 720692; active = well fitted inhibition curve with a large enough effect in the signal ratio in the repeat runs, not every such curve was filed as active; the % refers to the signal ratio)
Method in brief: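 GRE-bla HeLa line, dex-stimulated (5 nM final). Compound exposure 18 h, 37 C. Beta-lactamase FRET read after 2 h RT substrate.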

[31] = biological target: Androgen receptor (Homo sapiens) (UniProt P10275); assay: qHTS assay to identify small molecule antagonists of the androgen receptor (AR) signaling pathway (AID 743035; active = well fitted inhibition curve with a large enough effect in the signal ratio in the repeat runs, not every such curve was filed as active; the % refers to the signal ratio)
Method in brief: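 In this cell-based reporter screen, compounds were tested in concentration series against R1881-activated HEK293 cells expressing beta-lactamase under UAS control; after 16 h at 37C, FRET substrate was added and fluorescence read 2 h later.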

[32] = biological target: Androgen receptor (Homo sapiens) (UniProt P10275); assay: qHTS assay to identify small molecule agonists of the androgen receptor (AR) signaling pathway using the MDA cell line (AID 743040; note: nearly all actives have a fitted effect of over 20% in size)
Method in brief: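 Luciferase agonist assay: 16 h compound exposure at 37C without CO2 in MDA-kb2 AR-luc cells, whose MMTV promoter responds to both AR and GR. Luminescence measured after 30 min room-temperature incubation with ONE-Glo.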

[33] = biological target: Androgen receptor (Homo sapiens) (UniProt P10275); assay: qHTS assay to identify small molecule antagonists of the androgen receptor (AR) signaling pathway using the MDA cell line (AID 743042; note: nearly all actives have a fitted effect of over 55% in size)
Method in brief: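 Antagonist mode: compounds plus R1881 agonist added to MDA-kb2 AR-luc cells, incubated 16 h at 37C. Luciferase reporter luminescence quantified, with multiplexed CellTiter-Fluor readout for cell viability.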

[34] = biological target: Estrogen receptor (Homo sapiens) (UniProt P03372); assay: qHTS assay to identify small molecule antagonists of the estrogen receptor alpha (ER-alpha) signaling pathway (AID 743069; active = well fitted curve in the direction sought with a large enough effect in the signal ratio in the repeat runs, not every such curve was filed as active; the % refers to the signal ratio)
Method in brief: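 Antagonist mode: compounds in DMSO were co-added with 17beta-estradiol to ER-alpha-bla HEK293 cells (2% charcoal-stripped serum) and left 18 h at 37C. Reporter inhibition was measured as FRET fluorescence after 2 h LiveBLAzer substrate at room temperature.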

[35] = qHTS assay to identify small molecule antagonists of the estrogen receptor alpha (ER-alpha) signaling pathway - cell viability counter screen (AID 743074; calls by dose curve;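 note: HEK293 cells carrying ER-alpha-UAS-bla reporter stimulated with 17beta-estradiol; nearly all actives have a fitted effect of over 45% in size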)
[36] = biological target: Estrogen receptor (Homo sapiens) (UniProt P03372); assay: qHTS assay to identify small molecule agonists of the estrogen receptor alpha (ER-alpha) signaling pathway (AID 743075; calls by dose curve;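 note: HEK293 GripTite cells with ER-alpha and UAS-driven beta-lactamase reporter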)
[37] = biological target: Estrogen receptor (Homo sapiens) (UniProt P03372); assay: qHTS assay to identify small molecule agonists of the estrogen receptor alpha (ER-alpha) signaling pathway using the BG1 cell line (AID 743079); note: nearly all actives have a fitted effect of over 20% in size
[38] = qHTS assay to identify small molecule antagonists of the estrogen receptor alpha (ER-alpha) signaling pathway using the BG1 cell line (AID 743080; calls by dose curve; note: series mostly up to about 70 µM; nearly all actives have a fitted effect of over 25% in size)
Method in brief: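 Antagonist mode: compounds in DMSO were pinned onto BG1-Luc-4E2 cells alongside 17beta-estradiol agonist, incubated 21.5 h, and ERE-driven luciferase measured with ONE-Glo. Cytotoxicity was multiplexed using CellTiter-Fluor fluorescence.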

Aromatase (Homo sapiens) = Aromatase (Homo sapiens) (UniProt P11511); assay: qHTS assay to identify aromatase inhibitors (AID 743083)
[39] = qHTS assay to identify aromatase inhibitors - cell viability counter screen (AID 743084)
[40] = qHTS assay to identify small molecule that activate the aryl hydrocarbon receptor (AhR) signaling pathway - cell viability counter screen (AID 743086)
Method in brief: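 Cytotoxicity counter screen: CellTiter-Fluor signal (30 min, 37 C) in 4000 HepG2 cells/well carrying the DRE-luciferase reporter, following 24 h compound exposure at 37 C.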

[41] = biological target: Peroxisome proliferator-activated receptor gamma (Homo sapiens) (UniProt P37231); assay: qHTS assay to identify small molecule agonists of the peroxisome proliferator-activated receptor gamma (PPARg) signaling pathway (AID 743094; active = well fitted activation curve with a large enough effect in the signal ratio in the repeat runs, not every such curve was filed as active; the % refers to the signal ratio)
Method in brief: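 Cell-based bla reporter, HEK293H background, PPARg-driven UAS. Pre-incubation 5 h, 37C, 5% CO2. Compound 17 h, 37C. Substrate 1 h RT; fluorescence.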

Estrogen receptor (Homo sapiens), sequence (P03372 whole entry, looked up): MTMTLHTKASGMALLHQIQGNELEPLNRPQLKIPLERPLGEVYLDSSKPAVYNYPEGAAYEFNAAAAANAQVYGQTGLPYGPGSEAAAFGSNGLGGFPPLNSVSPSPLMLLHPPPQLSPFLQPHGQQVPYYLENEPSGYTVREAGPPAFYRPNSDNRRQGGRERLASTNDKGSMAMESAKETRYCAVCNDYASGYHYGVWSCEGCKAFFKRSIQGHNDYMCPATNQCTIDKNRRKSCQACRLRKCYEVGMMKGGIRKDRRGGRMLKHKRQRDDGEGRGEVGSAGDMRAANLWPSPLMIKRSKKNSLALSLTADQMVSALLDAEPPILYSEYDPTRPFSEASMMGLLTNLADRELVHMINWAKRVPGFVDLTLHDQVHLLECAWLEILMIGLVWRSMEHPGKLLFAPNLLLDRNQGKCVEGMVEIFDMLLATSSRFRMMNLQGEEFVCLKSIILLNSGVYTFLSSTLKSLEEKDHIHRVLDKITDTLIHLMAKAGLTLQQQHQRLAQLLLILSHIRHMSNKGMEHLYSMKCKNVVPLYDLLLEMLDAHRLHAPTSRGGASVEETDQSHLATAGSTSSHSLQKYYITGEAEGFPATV
Androgen receptor (Homo sapiens), sequence (P10275 whole entry, looked up): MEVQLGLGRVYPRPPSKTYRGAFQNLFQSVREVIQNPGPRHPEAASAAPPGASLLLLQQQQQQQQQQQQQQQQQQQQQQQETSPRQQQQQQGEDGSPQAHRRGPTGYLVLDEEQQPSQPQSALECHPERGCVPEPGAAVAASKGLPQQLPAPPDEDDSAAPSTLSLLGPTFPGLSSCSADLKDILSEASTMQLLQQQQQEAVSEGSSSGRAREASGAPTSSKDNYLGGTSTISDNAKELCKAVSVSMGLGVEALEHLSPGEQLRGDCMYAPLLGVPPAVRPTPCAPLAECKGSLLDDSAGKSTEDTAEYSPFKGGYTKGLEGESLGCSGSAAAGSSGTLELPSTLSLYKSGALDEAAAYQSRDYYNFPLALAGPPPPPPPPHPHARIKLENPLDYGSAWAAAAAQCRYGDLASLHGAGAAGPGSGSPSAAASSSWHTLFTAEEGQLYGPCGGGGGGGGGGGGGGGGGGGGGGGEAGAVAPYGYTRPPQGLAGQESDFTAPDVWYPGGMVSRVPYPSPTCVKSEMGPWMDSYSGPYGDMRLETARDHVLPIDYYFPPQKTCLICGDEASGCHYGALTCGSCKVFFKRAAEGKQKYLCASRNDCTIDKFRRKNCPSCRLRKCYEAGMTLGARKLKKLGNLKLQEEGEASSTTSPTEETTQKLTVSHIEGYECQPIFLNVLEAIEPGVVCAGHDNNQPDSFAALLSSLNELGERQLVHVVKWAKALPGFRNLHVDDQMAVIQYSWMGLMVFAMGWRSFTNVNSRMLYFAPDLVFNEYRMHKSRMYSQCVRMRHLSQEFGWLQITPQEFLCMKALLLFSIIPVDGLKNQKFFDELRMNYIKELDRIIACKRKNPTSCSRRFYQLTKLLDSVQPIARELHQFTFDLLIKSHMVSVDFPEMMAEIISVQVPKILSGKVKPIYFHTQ
Glucocorticoid receptor (Homo sapiens), sequence (P04150 whole entry, looked up): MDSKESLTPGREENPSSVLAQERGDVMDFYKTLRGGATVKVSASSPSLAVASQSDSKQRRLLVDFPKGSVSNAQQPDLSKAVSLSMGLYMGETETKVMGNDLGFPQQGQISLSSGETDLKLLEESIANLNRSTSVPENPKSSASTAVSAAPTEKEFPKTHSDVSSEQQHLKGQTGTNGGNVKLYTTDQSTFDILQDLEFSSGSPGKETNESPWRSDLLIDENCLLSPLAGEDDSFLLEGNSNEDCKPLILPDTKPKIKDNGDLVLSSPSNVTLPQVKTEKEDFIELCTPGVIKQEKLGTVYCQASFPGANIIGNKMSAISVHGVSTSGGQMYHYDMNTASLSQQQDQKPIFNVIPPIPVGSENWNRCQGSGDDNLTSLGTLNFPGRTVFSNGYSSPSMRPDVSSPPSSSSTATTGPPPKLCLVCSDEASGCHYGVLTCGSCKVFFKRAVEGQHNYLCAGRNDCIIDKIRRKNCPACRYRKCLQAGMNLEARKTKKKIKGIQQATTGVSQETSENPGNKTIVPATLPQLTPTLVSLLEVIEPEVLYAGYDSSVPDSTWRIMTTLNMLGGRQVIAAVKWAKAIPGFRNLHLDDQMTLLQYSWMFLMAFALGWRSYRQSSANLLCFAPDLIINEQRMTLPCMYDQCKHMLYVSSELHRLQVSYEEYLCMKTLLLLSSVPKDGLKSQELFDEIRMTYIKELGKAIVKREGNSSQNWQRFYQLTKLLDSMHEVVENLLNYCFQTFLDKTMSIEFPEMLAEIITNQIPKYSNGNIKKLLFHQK
Peroxisome proliferator-activated receptor gamma (Homo sapiens), sequence (P37231 whole entry, looked up): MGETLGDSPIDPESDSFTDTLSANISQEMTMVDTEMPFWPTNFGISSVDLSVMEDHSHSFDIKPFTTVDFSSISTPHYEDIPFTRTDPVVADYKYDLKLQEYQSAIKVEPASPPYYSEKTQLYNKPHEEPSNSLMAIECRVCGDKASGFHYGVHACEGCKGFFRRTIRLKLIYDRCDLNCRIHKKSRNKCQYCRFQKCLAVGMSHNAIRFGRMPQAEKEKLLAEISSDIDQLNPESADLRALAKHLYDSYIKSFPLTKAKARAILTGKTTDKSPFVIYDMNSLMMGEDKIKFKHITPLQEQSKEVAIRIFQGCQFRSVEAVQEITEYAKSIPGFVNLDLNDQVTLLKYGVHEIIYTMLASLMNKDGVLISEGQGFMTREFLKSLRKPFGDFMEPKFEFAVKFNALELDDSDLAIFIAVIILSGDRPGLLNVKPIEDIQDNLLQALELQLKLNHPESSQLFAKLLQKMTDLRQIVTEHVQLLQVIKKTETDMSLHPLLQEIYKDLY
Aromatase (Homo sapiens), sequence (P11511 whole entry, looked up): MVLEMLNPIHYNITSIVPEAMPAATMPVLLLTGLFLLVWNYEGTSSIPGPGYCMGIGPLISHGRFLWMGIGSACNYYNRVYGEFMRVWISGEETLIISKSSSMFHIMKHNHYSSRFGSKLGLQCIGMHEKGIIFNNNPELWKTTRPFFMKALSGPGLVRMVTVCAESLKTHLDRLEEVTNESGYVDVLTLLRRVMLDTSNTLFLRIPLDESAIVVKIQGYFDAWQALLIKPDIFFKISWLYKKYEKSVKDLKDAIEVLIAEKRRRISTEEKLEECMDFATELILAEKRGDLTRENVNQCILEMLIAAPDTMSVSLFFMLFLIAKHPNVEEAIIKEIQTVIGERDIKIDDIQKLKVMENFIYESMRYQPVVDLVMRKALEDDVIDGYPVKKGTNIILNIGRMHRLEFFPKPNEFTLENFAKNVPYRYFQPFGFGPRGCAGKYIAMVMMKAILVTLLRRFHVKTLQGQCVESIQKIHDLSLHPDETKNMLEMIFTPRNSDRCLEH

In the case of `CCC(=O)O[C@](Cc1ccccc1)(c1ccccc1)[C@H](C)CN(C)C`, the Potency [1] is reported as “inactive”, the outcome [2] is reported as “inactive” and the Potency [3] is reported as “inactive”. The Potency [4] was “inactive”, the outcome [5] was “inactive” and the outcome [6] was “inactive”. The outcome [7] was “inactive”, the outcome [8] was “inactive” and the outcome [9] was “inactive”. The outcome [10] was “inactive”, the outcome [11] was “inactive” and the outcome [12] was “inactive”. The outcome [13] was “inactive”, the outcome [14] was “inactive” and the outcome [15] was “inactive”. For the same molecule, the outcome [16] was “inactive”, the outcome [17] was “inactive” and the Potency [18] was “inactive”. For the same molecule, the Potency [19] was 38 µM (active), the Potency [20] was 60.3 µM (active) and the Potency [21] was 67.6 µM (active). The Potency [22] was “inactive”, the outcome [23] was “inactive” and the Potency [24] was 26.9 µM (active). The Potency [25] was 53.7 µM (active), the outcome [26] was “inactive” and the Potency [27] was “inactive”.
With `CNC(C)[C@@H]1CC[C@@H](N)[C@@H](O[C@H]2[C@H](O)[C@@H](O[C@H]3OC[C@](C)(O)[C@H](NC)[C@H]3O)[C@H](N)C[C@@H]2N)O1` (some centres undefined) the Potency [1] was “inactive”, the outcome [2] was “inactive” and the Potency [3] was “inactive”. For the same molecule, the Potency [4] was “inactive”, the outcome [5] was “inactive” and the Potency [28] was “inactive”. For the same molecule, the outcome [29] was “inactive”, the Potency [30] was “inactive” and the Potency [18] was “inactive”. The Potency [19] was “inactive”, the Potency [20] was “inactive” and the Potency [21] was “inactive”. For the same molecule, the Potency [22] was “inactive”, the Potency [31] was “inactive” and the outcome [32] was “inactive”. The outcome [23] was “inactive”, the outcome [33] was “inactive” and the outcome [34] was “inactive”. The Potency [35] was “inactive”, the Potency [36] was “inactive” and the Potency [37] was “inactive”. For the same molecule, the outcome [38] was “inactive”, the Potency [27] was “inactive” and the Potency (Aromatase (Homo sapiens)) was “inactive”. For the same molecule, the outcome [39] was “inactive”, the Potency [40] was “inactive” and the outcome [41] was “inactive”.
